In PubChem BioAssay (Tox21) one finds Potency data, which are given here for 40 compounds.

Molecules are shown by their SMILES. Records with an inconclusive call do not appear. Where a call stands in place of a potency, no number is given. Activity calls are given as the source filed them. Calls come from the whole dose curve.
Potency is the fitted concentration of half-maximal effect.

The nature of the test: qHTS assay to identify small molecule antagonists of the estrogen receptor alpha (ER-alpha) signaling pathway using the BG1 cell line (AID 743080).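 Note: BG1 cells stimulated with 17beta-estradiol alongside compound; nearly all actives have a fitted effect of over 25% in size.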 Conditions: BG1Luc4E2 ERE-luciferase antagonist mode, luminescence; series mostly up to 70.3 µM. The text has this:
National Center for Advancing Translational Sciences [NCATS]
NIH Chemical Genomics Center [NCGC]
U.S. Environmental Protection Agency [EPA]
National Institutes of Environmental Health Sciences [NIEHS]
National Toxicology Program [NTP]
U.S. Food and Drug Administration [FDA]
Estrogen receptor (ER), a nuclear hormone receptor, plays an important role in development, metabolic homeostasis and reproduction. Endocrine disrupting chemicals (EDCs) and their interactions with steroid hormone receptors like ER causes disruption of normal endocrine function. Therefore, it is important to understand the effect of environmental chemicals on the ER signaling pathway. To identify ER antagonists, BG1-Luc-4E2 cell line (provided by Dr. Michael Denison from University of California) has been used to screen the Tox21 10K compound library. BG1Luc4E2 cell line endogenously expresses full-length ER-alpha and is stably transfected with a plasmid containing four estrogen responsive elements (ERE) upstream of a luciferase reporter gene.
Tox21 Assay Protocol Summary:
BG1-Luc-4E2 cells were cultured in phenol red free assay medium containing 10% charcoal stripped FBS for 5 days before the assay was performed. The cells were dispensed at 4,000 cells/4 uL of assay medium per well into white wall/solid-bottom 1536-well plates using a Multidrop Combi (ThermoFisher Scientific, Waltham, MA) dispenser. The assay plates were incubated at a 37C and 5% CO2 for 24 h, and then 23 nL of compounds dissolved in DMSO, positive controls or DMSO only was transferred to the assay plate using a Pintool station (Kalypsys, San Diego, CA), followed by addition of 1 uL of 17beta-estradiol in assay medium using a Flying Reagent Dispenser (Aurora Discovery, San Diego, CA). After the plates were incubated at 37 C and 5% CO2 for 21.5 h, 1 uL of CellTiter-Fluor reagent (Promega, Madison, WI) of measuring cytotoxicity was added using Flying Reagent Dispenser (FRD) to each well. The assay plates were incubated at 37 C and 5% CO2 for additional 30 min and the fluorescence intensity was quantified by a ViewLux plate reader (PerkinElmer, Shelton, CT). For measuring luciferase reporter gene activity, 4 uL of ONE-Glo reagent (Promega) was added to each plate using an FRD and luminescence was quantified by a ViewLux plate reader after 30 min incubation at room temperature.
(Quantitative high-throughput screening tests each substance at several concentrations.)
On to `CC(C)[C@@H](N)C(=O)O`, for which the Potency result is “inactive”. Turning to `CC1(S(=O)(=O)O)CC(=O)c2ccccc2C1=O` (stereo not given), the Potency is 33.5 µM (active).

In the case of `CN(C)C=Nc1c(I)cc(I)c(CCC(=O)O)c1I`, the Potency entry is “inactive”. In the case of `CC(=C\c1ccccc1)/C=C1/SC(=S)N(CC(=O)O)C1=O`, the Potency result was “inactive”.

With `CCOC(=O)COc1ccc2c(C)c(CCN(CC)CC)c(=O)oc2c1`, the Potency entry is “inactive”.

On to `Clc1cc(Cl)c(OCC#CI)cc1Cl`, for which the Potency is 33.5 µM (active). The value for `NCCCC[C@H](NC(=O)[C@@H]1CCCN1C(=O)[C@@H]1CSSC[C@H](N)C(=O)N[C@@H](Cc2ccccc2)C(=O)N[C@@H](Cc2ccccc2)C(=O)N[C@@H](CCC(N)=O)C(=O)N[C@@H](CC(N)=O)C(=O)N1)C(=O)NCC(N)=O` was “inactive”; that for `OC[C@H]1O[C@@H](n2cnc3c2NC=NC[C@H]3O)C[C@@H]1O` was “inactive”; that for `CC1(C)S[C@@H]2[C@H](NC(=O)C(C(=O)O)c3ccsc3)C(=O)N2[C@H]1C(=O)O` (stereo not given in full) was “inactive”. The entry for `C[C@@H]1C/C=C/C=C/C=C/C=C/[C@H](O[C@@H]2O[C@H](C)[C@@H](O)[C@H](N)[C@@H]2O)C[C@@H]2O[C@](O)(C[C@@H](O)C[C@H]3O[C@@H]3/C=C/C(=O)O1)C[C@H](O)[C@H]2C(=O)O` is “inactive”; for `COc1ccc(C(=O)CCC(=O)O)c2ccccc12` it is “inactive”. The value for `CC(C)[C@@H]1CC[C@@H](C)C[C@H]1OC(=O)c1ccccc1O` was “inactive”; that for `O=P(O)(O)OC[C@H]1O[C@](O)(COP(=O)(O)O)[C@@H](O)[C@@H]1O` was “inactive”; that for `C#CCOc1ccc2c(C)cc(=O)oc2c1` was “inactive”. For `COCC(=O)Nc1cc(Sc2ccccc2)ccc1N=C(NC(=O)OC)NC(=O)OC`, the Potency result is “inactive”.

Take `COc1ccc2c(c1)OC(C)(C)C(c1ccccc1)C2c1ccc(OCCN2CCCC2)cc1` (stereo not given): the Potency entry is “inactive”. The entry for `CCCCCCCCCCCCCCCCCC(=O)[O][Al]` is “inactive”.

With `C[Se]CCC(N)C(=O)O` (stereo not given), the Potency result was “inactive”. The entry for `CC1CS(=O)(=O)CCN1/N=C/c1ccc([N+](=O)[O-])o1` (stereo not given) is “inactive”; for `CC(C)(C)c1ccc(CN2CCN(C(c3ccccc3)c3ccc(Cl)cc3)CC2)cc1` (stereo not given) it is “inactive”. The figure for `CCCCCCCCCCCCCCCCOCCOCCOCCOCCOCCOCCOCCOCCOCCOCCOCCOCCOCCOCCOCCOCCOCCOCCOCCOCCO` is 3.76 µM (active); for `CNc1cc(OC)c(C(=O)N[C@H]2CCN(Cc3ccccc3)[C@H]2C)cc1Cl` it is “inactive”. The value for `CN(C)CC/C=C1/c2ccccc2CSc2ccccc21` was “inactive”. Take `CC(C)(C)C(=O)OCOC(=O)[C@@H]1N2C(=O)[C@@H](N=CN3CCCCCC3)[C@H]2SC1(C)C`: the Potency entry was “inactive”.

Consider `Cc1ncc(COP(=O)(O)O)c(CN)c1O`, for which the Potency result was “inactive”. Regarding `CC(CN(C)C)CN1c2ccccc2S(=O)(=O)c2ccccc21` (stereo not given), the Potency entry was “inactive”. The entry for `CC[C@H]1OC(=O)[C@H](C)[C@@H](O[C@H]2C[C@@](C)(OC)[C@@H](O)[C@H](C)O2)[C@H](C)[C@@H](O[C@@H]2O[C@H](C)C[C@H](N(C)C)[C@H]2O)[C@](C)(O)C[C@@H](C)[C@@H]2N[C@@H](COCCOC)O[C@@H]([C@H]2C)[C@]1(C)O` is “inactive”; for `NCCCNCCCCNC(=O)C(O)NC(=O)CCCCCCN=C(N)N` (stereo not given) it is “inactive”; for `CN=C(NC)NCc1ccccc1` it is “inactive”. Take `COc1ccc(C[C@H](C)NC[C@@H](O)c2ccc(O)c(NC=O)c2)cc1`: the Potency entry was “inactive”. As to `CC(=O)N[C@@H]1C(O[C@H]2O[C@H](C(=O)O)C(O)[C@H](O)[C@H]2O)[C@H](O)[C@@H](CO)O[C@H]1O[C@@H]1C(C(=O)O)O[C@@H](O[C@H]2[C@H](O)[C@@H](CO)OC(O)[C@@H]2NC(C)=O)[C@H](O)[C@H]1O` (stereo not given in full), the Potency result is “inactive”. The entry for `NCCC(=O)[N-][C@@H](Cc1cnc[nH]1)C(=O)O.[Zn]` is “inactive”; for `S=C=Nc1ccc(N=C=S)cc1` it is “inactive”; for `CO/N=C(\C(=O)N[C@@H]1C(=O)N2C(C(=O)O)=C(CSc3nnnn3C)CS[C@H]12)c1csc(N)n1` it is “inactive”.

As for `C#C[C@]1(O)CC[C@H]2[C@@H]3CCC4=C(CCC(=O)C4)[C@H]3CC[C@@]21C`, the Potency result is “inactive”. The value for `COc1cc2c(cc1OC)[C@@H](c1ccccc1)CN(C)CC2` was “inactive”; that for `CC(C)CN(C[C@@H](O)[C@H](Cc1ccccc1)NC(=O)O[C@H]1CO[C@H]2OCC[C@H]21)S(=O)(=O)c1ccc(N)cc1` was “inactive”. Regarding `CCN(CC)c1ccc(C(=C2C=CC(=[N+](CC)CC)C=C2)c2ccccc2)cc1`, the Potency is 5.96 µM (active). Consider `CN[C@@H]1[C@H](O[C@H]2[C@H](O[C@H]3[C@H](O)[C@@H](O)[C@H](N=C(N)N)[C@@H](O)[C@@H]3N=C(N)N)O[C@@H](C)[C@]2(O)C=O)O[C@@H](CO)[C@H](O)[C@H]1O`, for which the Potency result was “inactive”. The figure for `CO[C@H]1C[C@@H]2CC[C@@H](C)[C@@](O)(O2)C(=O)C(=O)N2CCCC[C@H]2C(=O)O[C@H]([C@H](C)C[C@@H]2CC[C@@H](OCCO)[C@H](OC)C2)CC(=O)[C@H](C)/C=C(\C)[C@@H](O)[C@@H](OC)C(=O)[C@H](C)C[C@H](C)/C=C/C=C/C=C/1C` is 0.0047 µM (active).
